Drawing on PubChem BioAssay (NCATS), this text covers Potency for nine compounds.

SMILES strings stand for the structures. Records with an inconclusive call do not appear. A call without a number means that no potency is given here. Calls of active or inactive are those of the source. The call rests on the fitted dose curve; in most records, active means well fitted inhibition curve with a large enough effect; inconclusive means small, poorly fitted or top-dose-only effect; inactive means flat fitted curve, though single readings scatter.
Potency means the concentration at half of the fitted maximal effect.

One assay relates to CP247. The assay can be described thus: qHTS profiling for inhibitors of Plasmodium falciparum proliferation (AID 504749). Further: nearly all actives have a fitted effect of over 60% in size. The note with it: P. falciparum in erythrocytes, SYBR Green DNA, 72 h; series mostly up to 28.7 µM. The procedure, abridged: (§1)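 P. falciparum-infected erythrocytes (0.3% parasitemia, 2.5% hematocrit) incubated with compound 72 h at 37 C, 5% CO2. Parasite DNA detected by SYBR Green after lysis, overnight at room temperature; normalised to 0.29 uM artemisinin and DMSO.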
On the technique in general: qHTS replaces the single test concentration by a dilution series.
With `CO/N=C(/C(=O)N[C@@H]1C(=O)N2C(C(=O)O)=CCS[C@H]12)c1csc(N)n1`, the Potency entry is “inactive”.
On the same count and under the same terms, next, `Cc1cc(CC(C)CC(C)(C)C)n(O)c(=O)c1` (stereo unspecified): 2.24 µM (active); `CC1CCC(C(C)C)C(OC(=O)c2ccccc2O)C1` (stereo unspecified): “inactive”; `CC(C)(CO)C(O)C(=O)NCCCC(=O)O` (stereo unspecified): 0.0112 µM (active).
With `CO[C@@H]1[C@@H](OC2OC(C)C(OC3CC(C)(O)C(OC(=O)CC(C)C)C(C)O3)C(N(C)C)C2O)[C@@H](CC=O)C[C@@H](C)C(=O)/C=C\C2O[C@H]2C[C@@H](C)OC(=O)C[C@H]1OC(C)=O` (stereo partly specified), the Potency was 11.2 µM (active).
Still for that read-out and setting: the entry for `CCC(=O)O[C@@H](OP(=O)(CCCCc1ccccc1)CC(=O)N1C[C@H](C2CCCCC2)C[C@H]1C(=O)O)C(C)C` (stereo partly specified) is “inactive”; for `CC(=O)O[C@@]12CO[C@@H]1C[C@H](O)[C@@]1(C)C(=O)[C@H](O)C3=C(C)[C@@H](OC(=O)C(O)[C@@H](NC(=O)OC(C)(C)C)c4ccccc4)C[C@@](O)([C@@H](OC(=O)c4ccccc4)[C@H]21)C3(C)C` (stereo partly specified) it is 0.0398 µM (active).
With `CC1(C)S[C@@H]2[C@H](NC(=O)COc3ccccc3)C(=O)N2[C@H]1C(=O)O`, the Potency result is “inactive”.
On to `CCN1/C(=C/C=C/C=C/c2sc3ccccc3[n+]2CC)Sc2ccccc21`, for which the Potency is 4.47 µM (active).

For a further assay, the system named is CP250. Described as above. As to conditions: P. falciparum in erythrocytes, SYBR Green DNA, 72 h; series mostly up to 28.7 µM. An outline of the steps:
as §1
For the compound `CO/N=C(/C(=O)N[C@@H]1C(=O)N2C(C(=O)O)=CCS[C@H]12)c1csc(N)n1`, the Potency result is “inactive”.
Same read-out and setting: next, `Cc1cc(CC(C)CC(C)(C)C)n(O)c(=O)c1` (stereo unspecified): 1.12 µM (active); `CC1CCC(C(C)C)C(OC(=O)c2ccccc2O)C1` (stereo unspecified): “inactive”; `CO[C@@H]1[C@@H](OC2OC(C)C(OC3CC(C)(O)C(OC(=O)CC(C)C)C(C)O3)C(N(C)C)C2O)[C@@H](CC=O)C[C@@H](C)C(=O)/C=C\C2O[C@H]2C[C@@H](C)OC(=O)C[C@H]1OC(C)=O` (stereo partly specified): 10 µM (active).
As for `CCC(=O)O[C@@H](OP(=O)(CCCCc1ccccc1)CC(=O)N1C[C@H](C2CCCCC2)C[C@H]1C(=O)O)C(C)C` (stereo partly specified), the Potency entry was “inactive”.
The same measure, in the same setting: the entry for `CC1(C)S[C@@H]2[C@H](NC(=O)COc3ccccc3)C(=O)N2[C@H]1C(=O)O` is “inactive”; for `CCN1/C(=C/C=C/C=C/c2sc3ccccc3[n+]2CC)Sc2ccccc21` it is 3.98 µM (active).
